The text below walks through data of article PMC7862700, “An all-to-all approach to the identification of sequence-specific readers for epigenetic DNA modifications on cytosine”.

Experiment in all cases: DAPPL (digital affinity profiling via proximity ligation, sequencing); 10 mM Tris-HCl pH 7.5, 50 mM NaCl, 1 mM DTT, 4% glycerol, room temperature, 30 min; GST-TFs on glutathione beads, 16-mer random dsDNA library, 0.1% formaldehyde crosslink after washing; high values mean tight binding
Common to all, as to conditions: protein: recombinant; tags: N-terminal GST; dsDNA, one strand shown

The target of test [1] is T1, FLI1 (Homo sapiens, UniProt Q01543 1-452).
T1 sequence: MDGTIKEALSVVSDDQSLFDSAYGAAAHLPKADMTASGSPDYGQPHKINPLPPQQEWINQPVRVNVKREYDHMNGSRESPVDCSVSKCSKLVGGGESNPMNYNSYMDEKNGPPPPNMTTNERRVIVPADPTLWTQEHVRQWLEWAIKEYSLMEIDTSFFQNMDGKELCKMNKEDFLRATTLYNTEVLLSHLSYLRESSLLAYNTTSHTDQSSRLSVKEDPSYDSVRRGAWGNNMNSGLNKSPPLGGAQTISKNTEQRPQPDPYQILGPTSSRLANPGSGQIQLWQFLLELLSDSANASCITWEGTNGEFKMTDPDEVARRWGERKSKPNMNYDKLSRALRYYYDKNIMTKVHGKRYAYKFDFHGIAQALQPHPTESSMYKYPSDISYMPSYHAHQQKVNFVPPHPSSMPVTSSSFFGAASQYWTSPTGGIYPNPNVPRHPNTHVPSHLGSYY
The gist of the method:
(§1)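 Human transcription factors were made in yeast as GST fusions, captured on glutathione beads and barcoded with DNA. With a tag-only sample included, the pool was incubated with 200 nmole of a random double-stranded 16-mer DNA library in Tris/NaCl/DTT/glycerol buffer at room temperature for 30 min, then crosslinked with 0.1% formaldehyde after washing, ligated by proximity, amplified and sequenced. For binding signal, each hexamer's read frequency for a factor is divided by its frequency for the tag-only sample.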

In test [2] the target is T2, ELK1 (Homo sapiens, UniProt P19419 1-428).
T2 sequence: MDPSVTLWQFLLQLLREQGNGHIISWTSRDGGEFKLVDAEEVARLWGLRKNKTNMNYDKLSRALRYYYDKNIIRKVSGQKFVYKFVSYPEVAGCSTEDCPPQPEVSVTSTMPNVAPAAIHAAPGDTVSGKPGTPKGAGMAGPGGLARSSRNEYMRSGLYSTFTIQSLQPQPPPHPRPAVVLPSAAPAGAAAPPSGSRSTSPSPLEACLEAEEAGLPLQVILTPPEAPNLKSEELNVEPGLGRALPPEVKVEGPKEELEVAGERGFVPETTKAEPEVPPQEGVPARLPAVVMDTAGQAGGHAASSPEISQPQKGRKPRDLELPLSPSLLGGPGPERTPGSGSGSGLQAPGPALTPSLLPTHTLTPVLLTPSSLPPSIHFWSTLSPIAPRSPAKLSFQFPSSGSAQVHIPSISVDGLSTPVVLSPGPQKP
In short, it runs like this:
as §1

For test [3], the target named is T3, GABPA (Homo sapiens, UniProt Q06546 1-454).
T3 sequence: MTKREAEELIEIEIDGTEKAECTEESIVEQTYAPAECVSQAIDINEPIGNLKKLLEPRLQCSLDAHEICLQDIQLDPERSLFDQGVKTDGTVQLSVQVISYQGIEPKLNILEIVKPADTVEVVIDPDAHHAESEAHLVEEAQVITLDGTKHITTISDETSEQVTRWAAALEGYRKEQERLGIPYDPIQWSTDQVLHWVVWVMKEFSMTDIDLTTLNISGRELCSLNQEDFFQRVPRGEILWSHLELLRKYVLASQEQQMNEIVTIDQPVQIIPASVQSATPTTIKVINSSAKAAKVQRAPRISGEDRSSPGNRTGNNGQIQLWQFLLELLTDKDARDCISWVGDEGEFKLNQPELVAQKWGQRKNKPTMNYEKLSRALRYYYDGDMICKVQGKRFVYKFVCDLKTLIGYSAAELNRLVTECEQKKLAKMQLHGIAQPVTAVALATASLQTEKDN
The gist of the method: as §1

Test [4] has as its target T4, ERG (Homo sapiens, UniProt P11308 1-479).
T4 sequence: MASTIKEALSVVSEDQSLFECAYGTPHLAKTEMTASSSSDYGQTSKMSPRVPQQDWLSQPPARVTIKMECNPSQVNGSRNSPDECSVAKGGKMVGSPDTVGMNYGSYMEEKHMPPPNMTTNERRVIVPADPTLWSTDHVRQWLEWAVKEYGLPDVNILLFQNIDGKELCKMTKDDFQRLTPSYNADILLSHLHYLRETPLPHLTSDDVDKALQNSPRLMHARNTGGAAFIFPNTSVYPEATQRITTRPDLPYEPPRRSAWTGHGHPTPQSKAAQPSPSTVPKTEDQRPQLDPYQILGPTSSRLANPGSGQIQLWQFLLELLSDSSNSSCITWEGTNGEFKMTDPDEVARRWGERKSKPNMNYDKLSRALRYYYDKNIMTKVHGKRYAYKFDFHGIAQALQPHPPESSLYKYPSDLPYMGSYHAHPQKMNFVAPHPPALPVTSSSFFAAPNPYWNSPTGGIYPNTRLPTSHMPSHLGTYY
The gist of the method: as §1

Test [5] addresses ELF1 (Homo sapiens, UniProt P32519 1-619). The gist of the method: as §1
The target in test [6] is T5, EHF (Homo sapiens, UniProt Q9NZC4 1-300).
T5 sequence: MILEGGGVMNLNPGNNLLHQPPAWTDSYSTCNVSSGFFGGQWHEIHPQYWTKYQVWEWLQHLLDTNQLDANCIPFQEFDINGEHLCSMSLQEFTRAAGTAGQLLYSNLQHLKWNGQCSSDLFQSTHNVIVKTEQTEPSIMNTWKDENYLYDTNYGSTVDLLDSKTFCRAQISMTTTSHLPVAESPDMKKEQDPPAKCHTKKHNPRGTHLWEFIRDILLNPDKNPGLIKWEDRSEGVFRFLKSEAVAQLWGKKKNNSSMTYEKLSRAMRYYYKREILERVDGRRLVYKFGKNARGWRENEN
The gist of the method:
as §1

The target of test [7] is SPI1 (Homo sapiens, UniProt P17947 1-270). The gist of the method: as §1
Test [8] deals with SPIB (Homo sapiens, UniProt Q01892 1-262). In short, it runs like this: as §1
SPIB, sequence (Q01892 whole entry): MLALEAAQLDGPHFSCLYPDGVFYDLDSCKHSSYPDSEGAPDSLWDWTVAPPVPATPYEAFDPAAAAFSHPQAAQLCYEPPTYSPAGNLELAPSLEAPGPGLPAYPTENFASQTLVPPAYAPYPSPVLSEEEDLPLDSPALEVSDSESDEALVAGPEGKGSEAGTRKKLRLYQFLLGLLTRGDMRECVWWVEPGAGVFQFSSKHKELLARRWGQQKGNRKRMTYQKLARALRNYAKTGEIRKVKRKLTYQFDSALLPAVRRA
Test [9] concerns the target T6, ELK3 (Homo sapiens, UniProt P41970 1-407).
T6 sequence: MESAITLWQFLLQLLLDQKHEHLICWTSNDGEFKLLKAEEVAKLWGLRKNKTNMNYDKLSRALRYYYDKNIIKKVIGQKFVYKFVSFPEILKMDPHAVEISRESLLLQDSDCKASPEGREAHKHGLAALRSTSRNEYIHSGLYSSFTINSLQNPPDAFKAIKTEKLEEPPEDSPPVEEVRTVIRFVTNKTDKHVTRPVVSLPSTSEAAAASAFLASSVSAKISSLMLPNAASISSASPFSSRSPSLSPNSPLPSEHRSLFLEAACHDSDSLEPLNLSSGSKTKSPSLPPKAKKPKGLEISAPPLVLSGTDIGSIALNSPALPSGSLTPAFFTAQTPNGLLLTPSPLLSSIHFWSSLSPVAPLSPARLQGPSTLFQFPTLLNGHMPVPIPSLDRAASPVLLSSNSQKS
In short, it runs like this: as §1

ELF1, sequence (P32519 whole entry): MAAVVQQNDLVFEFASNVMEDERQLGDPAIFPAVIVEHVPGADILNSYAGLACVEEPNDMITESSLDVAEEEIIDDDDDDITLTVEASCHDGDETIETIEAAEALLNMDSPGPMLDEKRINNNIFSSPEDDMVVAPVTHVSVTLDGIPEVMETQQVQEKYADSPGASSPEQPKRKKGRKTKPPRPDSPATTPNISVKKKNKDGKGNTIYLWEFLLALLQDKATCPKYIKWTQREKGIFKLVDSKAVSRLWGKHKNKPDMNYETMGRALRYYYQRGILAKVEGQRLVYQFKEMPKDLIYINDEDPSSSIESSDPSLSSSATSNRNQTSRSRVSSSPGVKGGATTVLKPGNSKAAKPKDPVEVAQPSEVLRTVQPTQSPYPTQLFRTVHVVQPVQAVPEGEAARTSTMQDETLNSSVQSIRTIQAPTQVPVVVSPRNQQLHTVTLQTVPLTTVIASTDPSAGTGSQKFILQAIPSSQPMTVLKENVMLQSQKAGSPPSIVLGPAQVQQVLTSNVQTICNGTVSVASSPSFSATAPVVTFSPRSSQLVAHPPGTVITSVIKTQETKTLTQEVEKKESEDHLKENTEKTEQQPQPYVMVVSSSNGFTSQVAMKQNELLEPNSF

With CAGGAA, the binding signal is 1.63 fold enrichment (6-mer frequency, TF over GST control) in [1]; 1.57 fold enrichment (6-mer frequency, TF over GST control) in [2]; 1.5 fold enrichment (6-mer frequency, TF over GST control) in [3]; 1.83 fold enrichment (6-mer frequency, TF over GST control) in test [4]; 1.48 fold enrichment (6-mer frequency, TF over GST control) in test [5]; 1.79 fold enrichment (6-mer frequency, TF over GST control) in test [6]. Moreover, the binding signal in [7] was 1.96 fold enrichment (6-mer frequency, TF over GST control); in test [8] it was 1.69 fold enrichment (6-mer frequency, TF over GST control); in test [9] it was 1.57 fold enrichment (6-mer frequency, TF over GST control).

As to ACTCCA, the binding signal in [1] was 1.15 fold enrichment (6-mer frequency, TF over GST control); in test [2] it was 1.24 fold enrichment (6-mer frequency, TF over GST control); in test [3], 1.29 fold enrichment (6-mer frequency, TF over GST control); in [4], 1.26 fold enrichment (6-mer frequency, TF over GST control); in test [5], 1.21 fold enrichment (6-mer frequency, TF over GST control); in [6] it was 1.17 fold enrichment (6-mer frequency, TF over GST control). Also, the binding signal in test [7] was 1.23 fold enrichment (6-mer frequency, TF over GST control); in test [8], 1.16 fold enrichment (6-mer frequency, TF over GST control); in test [9], 1.17 fold enrichment (6-mer frequency, TF over GST control).

Regarding ATTCCC, the binding signal in test [1] is 1.37 fold enrichment (6-mer frequency, TF over GST control); in [2], 1.32 fold enrichment (6-mer frequency, TF over GST control); in test [3], 1.38 fold enrichment (6-mer frequency, TF over GST control); in [4], 1.3 fold enrichment (6-mer frequency, TF over GST control); in test [5] it was 1.4 fold enrichment (6-mer frequency, TF over GST control); in test [6], 1.35 fold enrichment (6-mer frequency, TF over GST control). Moreover, the binding signal in test [7] was 1.34 fold enrichment (6-mer frequency, TF over GST control); in [8], 1.48 fold enrichment (6-mer frequency, TF over GST control); in test [9] it was 1.44 fold enrichment (6-mer frequency, TF over GST control).

In the case of ACAACT, the binding signal in test [1] was 1.36 fold enrichment (6-mer frequency, TF over GST control); in [2] it was 1.4 fold enrichment (6-mer frequency, TF over GST control); in test [3] it was 1.4 fold enrichment (6-mer frequency, TF over GST control); in [4], 1.41 fold enrichment (6-mer frequency, TF over GST control); in test [5], 1.46 fold enrichment (6-mer frequency, TF over GST control); in test [6], 1.2 fold enrichment (6-mer frequency, TF over GST control). For the same sequence, the binding signal in test [7] is 1.41 fold enrichment (6-mer frequency, TF over GST control); in test [8], 1.35 fold enrichment (6-mer frequency, TF over GST control); in test [9], 1.5 fold enrichment (6-mer frequency, TF over GST control).

Regarding GCCACT, the binding signal in test [1] is 1.17 fold enrichment (6-mer frequency, TF over GST control); in test [2] it was 1.2 fold enrichment (6-mer frequency, TF over GST control); in test [3], 1.16 fold enrichment (6-mer frequency, TF over GST control); in [4], 1.23 fold enrichment (6-mer frequency, TF over GST control); in test [5] it was 1.23 fold enrichment (6-mer frequency, TF over GST control); in [6], 1.1 fold enrichment (6-mer frequency, TF over GST control). Further, the binding signal in [7] is 1.17 fold enrichment (6-mer frequency, TF over GST control); in test [8] it was 1.06 fold enrichment (6-mer frequency, TF over GST control); in test [9], 1.26 fold enrichment (6-mer frequency, TF over GST control).

On to TCTGTC, for which the binding signal was 1.16 fold enrichment (6-mer frequency, TF over GST control) in [1]; 1.13 fold enrichment (6-mer frequency, TF over GST control) in [2]; 1.16 fold enrichment (6-mer frequency, TF over GST control) in test [3]; 1.17 fold enrichment (6-mer frequency, TF over GST control) in test [4]; 1.12 fold enrichment (6-mer frequency, TF over GST control) in test [5]; 1.14 fold enrichment (6-mer frequency, TF over GST control) in [6]. The binding signal was 1.1 fold enrichment (6-mer frequency, TF over GST control) in test [7]; 1.05 fold enrichment (6-mer frequency, TF over GST control) in [8]; 1.17 fold enrichment (6-mer frequency, TF over GST control) in test [9].

For TCGCAA, the binding signal in test [1] was 1.21 fold enrichment (6-mer frequency, TF over GST control); in [2], 1.22 fold enrichment (6-mer frequency, TF over GST control); in test [3], 1.19 fold enrichment (6-mer frequency, TF over GST control); in test [4] it was 1.16 fold enrichment (6-mer frequency, TF over GST control); in test [5], 1.19 fold enrichment (6-mer frequency, TF over GST control); in test [6], 1.18 fold enrichment (6-mer frequency, TF over GST control). Besides, the binding signal was 1.03 fold enrichment (6-mer frequency, TF over GST control) in [7]; 1.08 fold enrichment (6-mer frequency, TF over GST control) in test [8]; 1.06 fold enrichment (6-mer frequency, TF over GST control) in test [9].

With AAATTC, the binding signal in test [1] is 1.31 fold enrichment (6-mer frequency, TF over GST control); in [2] it was 1.31 fold enrichment (6-mer frequency, TF over GST control); in test [3] it was 1.4 fold enrichment (6-mer frequency, TF over GST control); in test [4], 1.24 fold enrichment (6-mer frequency, TF over GST control); in test [5], 1.31 fold enrichment (6-mer frequency, TF over GST control); in [6] it was 1.32 fold enrichment (6-mer frequency, TF over GST control). Also, the binding signal was 1.26 fold enrichment (6-mer frequency, TF over GST control) in [7]; 1.33 fold enrichment (6-mer frequency, TF over GST control) in test [8]; 1.42 fold enrichment (6-mer frequency, TF over GST control) in test [9].
